This is an account of results in PubChem BioAssay (NCATS).

Assay [1] in a line: Cell Viability - BJ (AID 421; calls by dose curve;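 further: potency means the concentration at half of the fitted maximal effect; cells exposed to compound for 40 hours at 37 °C before readout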). The settings on record: BJ fibroblast viability, qHTS. In short, it runs like this:
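Normal human BJ foreskin fibroblasts, 1500/well in complete medium, treated 40 hr at 37 °C. Cellular ATP by CellTiter-Glo luminescence; normalized to DMSO and 100 uM tamoxifen, AC50 from Hill fit.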
For orientation: qHTS replaces the single test concentration by a dilution series.

Assay [2] is described as follows: Cell Viability - MRC5 (AID 434; calls by dose curve;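 further: potency means the concentration at half of the fitted maximal effect; potency reflects cytotoxicity seen as loss of intracellular ATP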). The settings on record: MRC5 lung fibroblast viability, qHTS. In short, it runs like this: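 MRC5 normal human lung fibroblasts, 1500 cells/well, exposed to compound for 40 hr at 37 C. Cellular ATP was read by CellTiter-Glo luminescence; data normalized to DMSO and 100 uM tamoxifen, with AC50 from Hill fits.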
Assay [3] addresses Mitogen-activated protein kinase 10 (Mus musculus) (UniProt Q61831). Description: JNK3 AlphaScreen Assay (AID 530; active means well fitted curve in either direction with a large enough effect, not every such curve was filed as active;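 further: kinase came from lysate of stimulated human HepG2 cells; signal reports phosphorylation of biotinylated GST-cJun 1-79 at Ser73 with 10 µM ATP; on the % scale 0 is the no-effect control and ±100 the full control effect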). In short, it runs like this:
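Pre-activated (IL-1β/TNFα) JNK3 in HepG2 lysates phosphorylates biotin-GST-cJun(1-79), 10 uM ATP; anti-phospho-cJun(Ser73) AlphaScreen read at room temperature, pH 7.6 Tris buffer. Compounds pre-incubated 15 min as titrations.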
On the technique in general: Bead proximity is the source of the signal in Alpha formats.

Assay [4] in a line: Cell Viability - N2a (AID 540).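 Further: plate controls were DMSO alone for no effect and tamoxifen control for full effect; nearly all actives have a fitted effect of over 45% in size.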 The settings on record: N2a mouse neuroblastoma cell viability; activity change, negative = cytotoxicity: at 92.2 µM (top of the series). In short, it runs like this: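 Luminescent ATP signal (CellTiter-Glo, 20 min at room temperature) served as the viability read-out after N2a cells were treated with compounds for 40 hours at 37 °C. Concentration-response data were fitted to the Hill equation for AC50.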

Assay [5] can be described thus: Cellular Toxicity (caspase-3) HepG2 (AID 654).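 Further: cells exposed to compound for 16 hours before reading; 0% = DMSO alone and 100% = caspase signal from 100 µM tamoxifen.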 In short, it runs like this: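 Cells plated 5 hr at 37 °C, compound added, incubated 16 hr at 37 °C. Caspase-Glo 3/7 reagent followed, 20 min at room temperature, then luminescence read. Activation scored as signal increase; AC50 from Hill fit.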
A short description of assay [6]: Cellular Toxicity (caspase-3) BJ (AID 658).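 Further: 0% = DMSO basal and 100% = 10 µM staurosporine.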 In short, it runs like this:
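BJ human foreskin fibroblasts, 1000 cells/well, treated 16 hours at 37 °C in complete medium; caspase 3/7 activity by Caspase-Glo luminescence after 1 hr at room temperature. Normalized to DMSO and 10 uM staurosporine; AC50 from Hill fits.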

Assay [7] is described as follows: Cellular Toxicity (caspase-3) MRC-5 (AID 659).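 Further: 0% = DMSO basal and 100% = 10 µM staurosporine.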 In short, it runs like this:
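MRC-5 human normal lung fibroblasts, 1500 cells/well, treated 16 h at 37 °C in complete medium. Caspase 3/7 measured by Caspase-Glo luminescence after 1 h at room temperature. Normalized to DMSO and 10 uM staurosporine; AC50 from Hill fit.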

Assay [8] is described as follows: Cellular Toxicity (caspase-3) Hek293 (AID 664).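 Further: cells exposed to compound for 16 h at 37 °C before readout.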 The settings on record: HEK293 caspase-3 activation, DMSO = 0%, 100 µM tamoxifen = 100%; at 92.2 µM (top of the series). In short, it runs like this:
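Cells plated, 5 hr at 37 °C; compounds added; 16 hr at 37 °C; Caspase-Glo 3/7 reagent, 20 min RT; luminescence read. Activation expressed relative to DMSO and 100 uM tamoxifen, AC50 by Hill model.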

Assay [9] in a line: Cellular Toxicity (caspase-3) N2a (AID 665).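 Further: compound exposure lasted 16 h at 37 °C before readout.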 In short, it runs like this: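 N2a cells, 1500/well, 5 h settle at 37 °C; cpd 16 h, 37 °C; Caspase-Glo 3/7, 1 h RT; luminescence. Norm: DMSO = 0, 10 uM staurosporine = 100%. AC50, Hill fit.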
Assay [10] can be described thus: Cellular Toxicity (caspase-3) NIH 3T3 (AID 666).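 Further: caspase signal read after 16 h compound exposure; 0% = DMSO basal and 100% = 100 µM tamoxifen stimulation.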 In short, it runs like this:
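Luminescence from aminoluciferin released by caspase-3/7 cleavage of a peptide substrate served as read-out. Mouse fibroblast NIH 3T3 cells were exposed to compounds over a concentration range for 16 hours, and AC50 values came from standard Hill modelling.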

Assay [11] addresses Cytochrome P450 3A4 (Homo sapiens) (UniProt P08684). The assay is described as follows: qHTS Assay for Inhibitors and Substrates of Cytochrome P450 3A4 (AID 884). Further: on the % scale 0 is the no-effect control and ±100 the full control effect; nearly all actives have a fitted effect of over 50% in size. In short, it runs like this: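 20 nM human CYP3A4 with 25 uM Luciferin-PPXE (at KM) in 200 mM KPO4, preincubated 10 min with compound; NADPH regeneration started a 60 min RT reaction. Luciferin detected by luminescence, normalized to 57 uM ketoconazole as full inhibition.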

Assay [12] can be described thus: MultiTox-Fluor Cytotoxicity Assay - LYMP1-001 - Dead Cells (AID 946).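 Further: 0% = DMSO and 100% = tetraoctylammonium bromide.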 In short, it runs like this: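 LYMP1-001 lymphoblastoid cells (2500/well) treated 16 h at 37 C. Dead-cell protease cleavage of bis-AAF-R110 read at Ex/Em 485/520. Normalized to DMSO and 15 uM tetraoctylammonium bromide; AC50 from Hill fits.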
Assay [13] is described as follows: MultiTox-Fluor Cytotoxicity Assay - LYMP1-002 - Live Cells (AID 955). Further: on the % scale 0 is the no-effect control and ±100 the full control effect. In short, it runs like this:
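Read-out is live-cell protease activity (cell-permeant GF-AFC substrate, fluorescence Ex/Em=405/510), where a decrease indicates acute toxicity. Human lymphoblastoid cells were treated 16 hours at 37 C in a concentration series, and AC50 values came from standard Hill modelling.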

Assay [14] is described as follows: MultiTox-Fluor Cytotoxicity Assay - LYMP1-003 - Dead Cells (AID 961).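 Further: 0% = DMSO and 100% = tetraoctylammonium bromide; nearly all actives have a fitted effect of over 70% in size.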 In short, it runs like this: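 LYMP1-003 human lymphoblastoid cells (2500/well) exposed to compound 16 h at 37 C in complete medium; dead-cell protease read with bis-AAF-R110 fluorescence (Ex/Em 485/520) after 60 min at room temperature. Normalized to DMSO and 15 uM tetraoctylammonium bromide; AC50 from Hill fit.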

Assay [15] is described as follows: MultiTox-Fluor Cytotoxicity Assay - LYMP1-003 - Live Cells (AID 962).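 Further: 0% = DMSO only and full loss = 92 µM tetraoctylammonium bromide; cytotoxic hits lower the live-cell protease signal.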 In short, it runs like this:
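qHTS, 1536-well; 2500 cells/well LYMP1-003; 5 hr 37 C settle; cpd 16 hr 37 C; MultiTox-Fluor reagent 60 min RT; live-cell protease fluor. 405/510; Hill-fit AC50; tetraoctylammonium bromide pos. ctrl.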

Assay [16] in a line: Cell Viability - LYMP2-026 (AID 989).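 Further: cells exposed to compound for 24 h at 37 °C; on the % scale 0 is the no-effect control and ±100 the full control effect; nearly all actives have a fitted effect of over 50% in size.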 In short, it runs like this:
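Luminescent ATP signal (CellTiter-Glo, 30 min room temperature) measures viable lymphoblastoid cells after 24 hr compound treatment at 37 C. Decreased ATP reflects acute toxicity; AC50 values come from Hill-equation modeling.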

The nature of assay [17]: Cell Viability - LYMP1-002 - Assay at 24 hr (AID 993). Further: on the % scale 0 is the no-effect control and ±100 the full control effect. In short, it runs like this: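 Cells plated 2500/well, 5 hr 37 C; compounds added, 24 hr 37 C; CellTiter-Glo added, 30 min RT; luminescence read. Tetraoctylammonium bromide positive control. Hill-equation AC50.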
Assay [18] can be described thus: qHTS assay for small molecule agonists of retinoid X receptor alpha signaling (AID 588544). The settings on record: HEK293T RXRa-UAS-bla, beta-lactamase reporter, 18 h; 530 nm emission.
Assay [19] concerns the target Peroxisome proliferator-activated receptor alpha (Homo sapiens) (UniProt Q07869). The assay is described as follows: qHTS assay for small molecule agonists of the peroxisome proliferator-activated receptor alpha (PPARalpha) signaling pathway (AID 651778). Further: % of control where 0% means no effect. The settings on record: PathHunter PPARalpha complementation, chemiluminescence, 6 h; stronger effect = higher value. In short, it runs like this: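 Enzyme-fragment complementation assay in which ligand-bound PPARalpha translocates and forms an active enzyme that generates chemiluminescence. Cells were plated overnight, exposed to compound for 6 hr at 37 C, and then given detection reagent for 60 min at room temperature.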

The nature of assay [20]: qHTS assay for cell viability of the p53RE-bla HCT-116 cell line (AID 743292). Further: on the % scale 0 is the no-effect control and ±100 the full control effect; nearly all actives have a fitted effect of over 55% in size. In short, it runs like this: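 CellSensor p53RE-bla HCT-116 cells (4,000/well) pre-incubated 5 h at 37 C, then exposed to compounds in DMSO for 16 h at 37 C. Viability read as ATP content by CellTiter-Glo luminescence after 30 min at room temperature.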

Results filed as inconclusive are left out. Activity calls are given as the source filed them. Unless noted, the call rests on the fitted dose curve; in most records, active means well fitted curve in the direction sought with a large enough effect; inconclusive means small, poorly fitted or top-dose-only effect, or another doubt; inactive means no such curve, though single readings can be large; an effect the other way counts as inactive or inconclusive.

Sequence of Peroxisome proliferator-activated receptor alpha (Homo sapiens) (Q07869 whole entry, looked up, the tested form may be a part): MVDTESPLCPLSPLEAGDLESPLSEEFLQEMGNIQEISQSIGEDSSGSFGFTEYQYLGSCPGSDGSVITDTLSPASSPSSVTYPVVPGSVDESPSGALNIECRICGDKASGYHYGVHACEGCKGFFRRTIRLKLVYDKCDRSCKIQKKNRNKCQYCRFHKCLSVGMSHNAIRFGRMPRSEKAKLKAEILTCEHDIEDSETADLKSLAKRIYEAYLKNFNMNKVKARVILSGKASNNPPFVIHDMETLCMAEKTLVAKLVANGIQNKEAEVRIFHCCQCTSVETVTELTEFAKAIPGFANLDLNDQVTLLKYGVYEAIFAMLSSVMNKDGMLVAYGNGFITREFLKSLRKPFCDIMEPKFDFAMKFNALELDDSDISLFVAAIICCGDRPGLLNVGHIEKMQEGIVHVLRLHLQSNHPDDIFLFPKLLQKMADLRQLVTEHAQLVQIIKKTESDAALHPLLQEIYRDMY
Sequence of Cytochrome P450 3A4 (Homo sapiens) (P08684 whole entry, looked up): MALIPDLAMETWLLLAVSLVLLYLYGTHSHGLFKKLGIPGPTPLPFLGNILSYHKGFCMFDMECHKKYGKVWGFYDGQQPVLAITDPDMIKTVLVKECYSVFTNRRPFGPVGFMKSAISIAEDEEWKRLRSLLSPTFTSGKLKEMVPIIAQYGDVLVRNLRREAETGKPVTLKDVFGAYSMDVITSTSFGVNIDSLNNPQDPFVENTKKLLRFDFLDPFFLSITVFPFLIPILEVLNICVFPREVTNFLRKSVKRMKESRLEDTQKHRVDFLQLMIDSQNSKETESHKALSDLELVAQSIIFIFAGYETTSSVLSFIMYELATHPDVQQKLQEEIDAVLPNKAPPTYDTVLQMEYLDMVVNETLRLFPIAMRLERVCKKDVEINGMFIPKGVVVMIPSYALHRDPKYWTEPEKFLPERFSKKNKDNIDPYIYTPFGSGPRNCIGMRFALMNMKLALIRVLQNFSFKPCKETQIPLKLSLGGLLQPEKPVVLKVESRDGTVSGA

As to `CCC[N+](=O)[O-]`, the Potency in assay [1] and in assay [2] was > 92 µM (inactive) throughout. Further, the Potency entry in assay [3], in assay [4], in [10], in assay [11], in assay [14] and in assay [16] was “inactive” in each case. For the same compound, the Potency result in assay [17] and in [20] was “inactive” in each case. For the same compound, the outcome in [5], in assay [6], in assay [7], in [9], in assay [12] and in assay [13] was inactive. Further, the compound was called inactive in assay [15]. Besides, the caspase-3 activation in assay [8] is 0.185% (inactive). Besides, the max response in [18] was -16.6%; in assay [19], -0.431% (inactive).
Consider `O=[N+]([O-])c1ccccc1CCl`, for which the Potency in assay [1] and in assay [2] was > 92 µM (inactive) each time. For the same compound, the Potency result in [4], in assay [10], in [11], in assay [14], in assay [16] and in assay [17] was “inactive” throughout. Moreover, the Potency entry in assay [20] is “inactive”. Further, the compound was called inactive in assay [5], in [6], in [7], in [9], in [12] and in assay [13]. Further, the call in assay [15] was inactive. Further, in [8], the caspase-3 activation is 0.434% (inactive). Moreover, the results for the max response in [18] and in assay [19] were -8.73% and -1.86% (inactive), respectively.
Turning to `[O-][Cl+]O`, the Potency in [1] and in [2] was > 92 µM (inactive) throughout. Also, the Potency entry in assay [3], in assay [4], in assay [10], in [11], in assay [14] and in assay [16] was “inactive” throughout. Further, the Potency entry in assay [17] and in assay [20] was “inactive” each time. For the same compound, the compound was called inactive in [5], in [6], in [7], in assay [9], in assay [12] and in [13]. Further, the outcome in assay [15] was inactive. Also, in assay [8], the caspase-3 activation was 1.6% (inactive). In addition, the values for the max response in assay [18] and in [19] were -9.53% and 0.737% (inactive), respectively.
As to `N#CCCCCC#N`, the Potency in assay [1] and in assay [2] was > 92 µM (inactive) each time. For the same compound, the Potency result in assay [3], in assay [4], in assay [10], in assay [11], in [14] and in [16] was “inactive” each time. Moreover, the Potency entry in [17] and in assay [20] was “inactive” each time. The call in assay [5], in assay [6], in assay [7], in assay [9], in assay [12] and in [13] was inactive. Also, the compound was classed as inactive in assay [15]. Moreover, the caspase-3 activation in assay [8] was 0.323% (inactive). Also, the max response in assay [18] is 10.4%; in [19], -1.89% (inactive).
Consider `O=P(OCCCl)(OCCCl)OCCCl`, for which the Potency in [1] and in [2] was > 92 µM (inactive) in each case. Also, the Potency result in assay [3], in [4], in assay [10], in [11], in assay [14] and in [16] was “inactive” each time. Besides, the Potency entry in assay [17] and in [20] was “inactive” in each case. In addition, the call in assay [5], in assay [6], in assay [7], in [9], in assay [12] and in assay [13] was inactive. Further, in assay [15], the compound was classed as inactive. Further, the caspase-3 activation in assay [8] is 4.86% (inactive). In addition, the max response in [18] was -20%; in assay [19], -2.47% (inactive).
